From the supplement of paper PMC10849652
The full data set covers some 7,900 targets. This sample favours those with a hit. About 0.6% of all pairs of compound and target were hits.

Key:
Experiment in all cases: log2 fold change, soluble protein after heating vs DMSO (PISA); higher = thermal stabilisation; K562 cells, 10 uM, 30 min; active = over 0.2 and 3.5 SD of the protein, either way, in both replicates (recomputed)
[1] = compound: C1=CC=C(C=C1)[C@H](COC2=CC3=C(C=C2)NC(=O)N3)NC(=O)C4=CC=CN(C4=O)CC5=CC(=C(C=C5)F)F
Summary of the method: (§1)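 Thermal stability values are relative to control samples and come from duplicates. They are expressed as log2 fold changes. For measurement, K562 cells (2×10^6 cells/mL) received 10 μM compound for 30 min, and aliquots were heated for 3 min over 48°C-58°C, pooled, and extracted at 4°C in PBS with 0.5% NP-40. Soluble protein, the supernatant after 21,000xg for 90 min, was quantified by TMTpro 16plex LC-MS/MS with equalised channel sums.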

[2] = compound: CC1=C(SC2=C1C(=N[C@H](C3=NN=C(N32)C)CC(=O)N)C4=CC=C(C=C4)Cl)C
Summary of the method: as §1

[3] = compound: CC1=C2C(=CC=C1)N=C(N(C2=O)C3=CC=CC=C3C)CN4C=NC5=C(N=CN=C54)N
Summary of the method: as §1

[4] = compound: Cc1sc2c(c1C)C(c1ccc(Cl)cc1)=N[C@@H](CC(=O)OC(C)(C)C)c1nnc(C)n1-2
Summary of the method: as §1

[5] = compound: c1ccc([C@@H]2C[C@H]2NC2CCNCC2)cc1
Summary of the method: as §1

Measured: log2 fold change

TRIM23 (UniProt P36406)
inactive: [1] 0.023 | [2] 0.122 | [3] 0.049 | [4] -0.096 | [5] -0.05

VWA8 (UniProt A3KMH1)
inactive: [1] -0.03 | [2] 0.023 | [3] 0.091 | [4] -0.044 | [5] -0.052

TOM1L1 (UniProt O75674)
inactive: [1] -0.019 | [2] 0.045 | [3] 0.034 | [4] 0.009 | [5] 0.023

USP14 (UniProt P54578)
Chain of UniProt P54578 (P54578 whole entry, looked up): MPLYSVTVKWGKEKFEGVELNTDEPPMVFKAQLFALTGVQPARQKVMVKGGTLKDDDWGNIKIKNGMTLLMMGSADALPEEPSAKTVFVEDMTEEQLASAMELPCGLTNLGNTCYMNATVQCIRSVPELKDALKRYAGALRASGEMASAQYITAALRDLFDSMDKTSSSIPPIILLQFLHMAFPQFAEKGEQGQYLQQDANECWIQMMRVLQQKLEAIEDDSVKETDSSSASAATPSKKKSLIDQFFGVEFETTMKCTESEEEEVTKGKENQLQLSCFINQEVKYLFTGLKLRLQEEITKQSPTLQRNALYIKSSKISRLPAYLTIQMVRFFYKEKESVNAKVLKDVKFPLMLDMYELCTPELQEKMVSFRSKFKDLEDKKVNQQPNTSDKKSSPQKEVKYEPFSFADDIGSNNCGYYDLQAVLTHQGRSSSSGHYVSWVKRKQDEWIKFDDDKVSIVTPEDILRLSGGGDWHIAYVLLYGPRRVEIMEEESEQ
inactive: [1] -0.031 | [2] 0.03 | [3] 0.046 | [4] -0.028 | [5] -0.025

TUBAL3 (UniProt A6NHL2)
Chain of UniProt A6NHL2 (A6NHL2 whole entry, looked up): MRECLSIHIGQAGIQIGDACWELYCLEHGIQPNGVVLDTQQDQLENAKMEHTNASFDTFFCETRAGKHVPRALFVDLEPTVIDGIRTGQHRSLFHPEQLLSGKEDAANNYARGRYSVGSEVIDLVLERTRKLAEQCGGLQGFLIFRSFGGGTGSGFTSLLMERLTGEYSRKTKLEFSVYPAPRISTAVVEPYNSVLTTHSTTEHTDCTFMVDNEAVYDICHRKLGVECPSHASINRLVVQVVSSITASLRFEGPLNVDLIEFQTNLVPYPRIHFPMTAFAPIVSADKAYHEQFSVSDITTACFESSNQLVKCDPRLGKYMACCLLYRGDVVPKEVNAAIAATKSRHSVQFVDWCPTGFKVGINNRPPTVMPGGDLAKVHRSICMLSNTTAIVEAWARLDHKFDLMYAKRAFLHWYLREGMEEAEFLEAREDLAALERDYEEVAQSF
inactive: [1] -0.196 | [2] -0.012 | [3] 0.096 | [4] -0.051 | [5] 0.029

VWA3B isoform 6 (UniProt Q502W6)
inactive: [1] -0.161 | [2] 0.069 | [3] 0.162 | [4] 0.129 | [5] 0.064

TMEM9 (UniProt Q9P0T7)
Chain of UniProt Q9P0T7 (Q9P0T7 whole entry, looked up): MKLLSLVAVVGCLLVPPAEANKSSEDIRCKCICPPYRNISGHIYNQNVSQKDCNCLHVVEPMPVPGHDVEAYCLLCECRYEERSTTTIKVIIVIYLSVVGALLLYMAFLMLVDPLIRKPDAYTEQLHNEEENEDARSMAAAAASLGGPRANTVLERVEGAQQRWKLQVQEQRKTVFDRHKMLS
inactive: [1] 0.008 | [2] 0.02 | [3] -0.002 | [4] -0.027 | [5] -0.079

TSPAN13 (UniProt O95857)
Chain of UniProt O95857 (O95857 whole entry, looked up): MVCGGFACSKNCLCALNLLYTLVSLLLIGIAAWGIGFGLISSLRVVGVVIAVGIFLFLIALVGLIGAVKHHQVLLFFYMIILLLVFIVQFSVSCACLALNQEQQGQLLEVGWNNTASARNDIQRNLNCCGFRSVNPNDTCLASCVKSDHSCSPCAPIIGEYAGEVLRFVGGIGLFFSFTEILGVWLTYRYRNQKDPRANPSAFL
inactive: [1] -0.195 | [2] 0.023 | [4] 0.076 | [5] 0.018
active: [3] 0.639

TUBA4A (UniProt P68366)
inactive: [1] -0.02 | [2] 0.077 | [3] -0.03 | [4] -0.01 | [5] -0.076

UBE2D1 (UniProt P51668)
Chain of UniProt P51668 (P51668 whole entry, looked up): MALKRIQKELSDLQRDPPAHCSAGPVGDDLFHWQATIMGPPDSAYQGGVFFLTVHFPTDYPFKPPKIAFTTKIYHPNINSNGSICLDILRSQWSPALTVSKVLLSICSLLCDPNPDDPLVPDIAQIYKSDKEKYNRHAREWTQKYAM
inactive: [1] -0.053 | [2] -0.014 | [3] 0.065 | [4] -0.081 | [5] -0.035

UBE2S (UniProt Q16763)
Chain of UniProt Q16763 (Q16763 whole entry, looked up): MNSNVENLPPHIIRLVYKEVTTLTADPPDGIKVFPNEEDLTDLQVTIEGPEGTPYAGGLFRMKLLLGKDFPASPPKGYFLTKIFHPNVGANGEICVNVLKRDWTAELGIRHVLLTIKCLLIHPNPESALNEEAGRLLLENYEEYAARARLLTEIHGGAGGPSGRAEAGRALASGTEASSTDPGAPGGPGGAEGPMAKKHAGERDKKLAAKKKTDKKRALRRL
inactive: [1] 0.002 | [2] 0.053 | [3] 0.106 | [4] 0 | [5] 0.013

TNFRSF8 (UniProt P28908)
inactive: [1] 0.012 | [2] 0.053 | [3] 0.036 | [4] -0.04 | [5] 0.021

WNK1 isoform 7 (UniProt Q9H4A3)
inactive: [1] -0.011 | [2] 0.023 | [3] 0.049 | [4] -0.007 | [5] -0.003

TRMT10A (UniProt Q8TBZ6)
Chain of UniProt Q8TBZ6 (Q8TBZ6 whole entry, looked up): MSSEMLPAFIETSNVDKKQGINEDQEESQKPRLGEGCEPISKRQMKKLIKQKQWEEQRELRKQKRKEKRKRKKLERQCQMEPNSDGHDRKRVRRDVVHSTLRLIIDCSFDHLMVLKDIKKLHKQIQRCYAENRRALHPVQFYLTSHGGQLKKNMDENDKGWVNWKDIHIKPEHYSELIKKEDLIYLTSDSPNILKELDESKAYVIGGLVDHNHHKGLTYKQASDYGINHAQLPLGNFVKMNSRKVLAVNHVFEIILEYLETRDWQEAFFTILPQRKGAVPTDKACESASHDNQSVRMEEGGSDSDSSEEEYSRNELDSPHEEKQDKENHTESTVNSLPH
inactive: [1] -0.038 | [2] 0.028 | [3] 0.006 | [4] -0.033 | [5] -0.055

UBAP1 isoform 4 (UniProt Q9NZ09)
inactive: [1] 0.021 | [2] 0.005 | [3] 0.129 | [4] -0.171 | [5] -0.072

USP48 isoform 8 (UniProt Q86UV5)
inactive: [1] -0.073 | [2] 0.106 | [3] 0.191 | [4] -0.012 | [5] 0.119

TRAPPC3 (UniProt O43617)
inactive: [1] -0.025 | [2] 0.03 | [3] 0.036 | [4] -0.024 | [5] 0.007

UBXN10 (UniProt Q96LJ8)
Chain of UniProt Q96LJ8 (Q96LJ8 whole entry, looked up): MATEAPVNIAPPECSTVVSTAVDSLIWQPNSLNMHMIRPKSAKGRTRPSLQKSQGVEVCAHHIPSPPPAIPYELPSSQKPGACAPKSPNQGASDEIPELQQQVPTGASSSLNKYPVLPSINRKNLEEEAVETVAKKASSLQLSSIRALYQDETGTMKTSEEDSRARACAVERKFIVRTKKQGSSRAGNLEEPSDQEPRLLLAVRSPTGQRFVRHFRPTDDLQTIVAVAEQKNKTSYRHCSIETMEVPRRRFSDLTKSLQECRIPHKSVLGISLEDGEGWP
inactive: [1] 0.011 | [2] 0.014 | [3] 0.024 | [4] 0.018 | [5] 0.063

TRIM28 (UniProt Q13263)
Chain of UniProt Q13263 (Q13263 whole entry, looked up): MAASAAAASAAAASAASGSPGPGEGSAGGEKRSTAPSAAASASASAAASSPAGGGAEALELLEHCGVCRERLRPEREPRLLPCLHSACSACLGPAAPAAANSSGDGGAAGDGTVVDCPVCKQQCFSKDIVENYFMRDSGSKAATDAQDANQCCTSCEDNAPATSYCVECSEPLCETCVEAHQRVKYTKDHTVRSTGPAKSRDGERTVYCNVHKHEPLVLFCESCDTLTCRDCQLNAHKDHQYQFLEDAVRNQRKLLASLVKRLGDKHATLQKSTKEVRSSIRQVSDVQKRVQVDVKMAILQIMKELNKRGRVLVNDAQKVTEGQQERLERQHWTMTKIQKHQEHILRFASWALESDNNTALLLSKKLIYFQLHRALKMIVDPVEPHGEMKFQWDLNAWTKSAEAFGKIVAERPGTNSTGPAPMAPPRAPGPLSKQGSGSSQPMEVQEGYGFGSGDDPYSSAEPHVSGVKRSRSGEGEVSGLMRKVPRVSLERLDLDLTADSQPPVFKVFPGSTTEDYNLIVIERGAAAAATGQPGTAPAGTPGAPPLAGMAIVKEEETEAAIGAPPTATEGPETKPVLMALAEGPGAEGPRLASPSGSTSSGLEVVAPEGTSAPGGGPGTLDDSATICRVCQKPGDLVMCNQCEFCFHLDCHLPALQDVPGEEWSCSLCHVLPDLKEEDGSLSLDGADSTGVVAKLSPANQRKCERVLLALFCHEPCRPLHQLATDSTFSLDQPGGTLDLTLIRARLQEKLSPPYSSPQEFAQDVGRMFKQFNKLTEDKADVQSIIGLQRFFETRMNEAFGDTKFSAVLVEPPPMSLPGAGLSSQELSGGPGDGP
inactive: [1] -0.029 | [2] 0.029 | [3] 0.017 | [4] -0.012 | [5] 0.009

USP3 (UniProt Q9Y6I4)
Chain of UniProt Q9Y6I4 (Q9Y6I4 whole entry, looked up): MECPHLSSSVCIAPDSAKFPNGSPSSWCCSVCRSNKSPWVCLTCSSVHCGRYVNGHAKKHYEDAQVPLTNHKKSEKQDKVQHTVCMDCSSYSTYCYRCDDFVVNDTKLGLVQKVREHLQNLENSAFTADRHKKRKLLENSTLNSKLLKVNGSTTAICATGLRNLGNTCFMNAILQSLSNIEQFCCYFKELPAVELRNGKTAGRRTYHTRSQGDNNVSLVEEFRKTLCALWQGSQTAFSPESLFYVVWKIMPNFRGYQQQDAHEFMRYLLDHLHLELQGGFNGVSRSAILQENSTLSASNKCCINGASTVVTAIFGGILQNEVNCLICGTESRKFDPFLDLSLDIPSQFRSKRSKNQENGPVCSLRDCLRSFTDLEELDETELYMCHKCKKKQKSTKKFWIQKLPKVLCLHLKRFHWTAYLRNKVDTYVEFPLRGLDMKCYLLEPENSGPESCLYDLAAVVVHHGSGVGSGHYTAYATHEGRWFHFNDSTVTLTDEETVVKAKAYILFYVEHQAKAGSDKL
inactive: [1] 0 | [2] 0.143 | [3] 0.036 | [4] -0.061 | [5] -0.025

TMEM161A (UniProt Q9NX61)
Chain of UniProt Q9NX61 (Q9NX61 whole entry, looked up): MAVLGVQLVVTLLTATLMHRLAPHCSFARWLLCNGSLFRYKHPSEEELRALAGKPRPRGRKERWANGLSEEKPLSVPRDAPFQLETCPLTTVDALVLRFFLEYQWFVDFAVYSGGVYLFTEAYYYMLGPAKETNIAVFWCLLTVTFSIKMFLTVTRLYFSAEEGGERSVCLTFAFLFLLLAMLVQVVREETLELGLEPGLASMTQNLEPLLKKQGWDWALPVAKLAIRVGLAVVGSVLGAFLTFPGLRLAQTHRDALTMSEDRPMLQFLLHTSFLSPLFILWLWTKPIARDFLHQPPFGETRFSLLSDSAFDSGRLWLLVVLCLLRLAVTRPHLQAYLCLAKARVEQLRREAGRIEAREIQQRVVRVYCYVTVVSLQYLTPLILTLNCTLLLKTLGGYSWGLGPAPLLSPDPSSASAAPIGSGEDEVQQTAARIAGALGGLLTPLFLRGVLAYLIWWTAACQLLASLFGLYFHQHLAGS
inactive: [1] -0.055 | [2] 0.017 | [3] 0.098 | [4] -0.133 | [5] 0.003

VPS51 (UniProt Q9UID3)
Chain of UniProt Q9UID3 (Q9UID3 whole entry, looked up): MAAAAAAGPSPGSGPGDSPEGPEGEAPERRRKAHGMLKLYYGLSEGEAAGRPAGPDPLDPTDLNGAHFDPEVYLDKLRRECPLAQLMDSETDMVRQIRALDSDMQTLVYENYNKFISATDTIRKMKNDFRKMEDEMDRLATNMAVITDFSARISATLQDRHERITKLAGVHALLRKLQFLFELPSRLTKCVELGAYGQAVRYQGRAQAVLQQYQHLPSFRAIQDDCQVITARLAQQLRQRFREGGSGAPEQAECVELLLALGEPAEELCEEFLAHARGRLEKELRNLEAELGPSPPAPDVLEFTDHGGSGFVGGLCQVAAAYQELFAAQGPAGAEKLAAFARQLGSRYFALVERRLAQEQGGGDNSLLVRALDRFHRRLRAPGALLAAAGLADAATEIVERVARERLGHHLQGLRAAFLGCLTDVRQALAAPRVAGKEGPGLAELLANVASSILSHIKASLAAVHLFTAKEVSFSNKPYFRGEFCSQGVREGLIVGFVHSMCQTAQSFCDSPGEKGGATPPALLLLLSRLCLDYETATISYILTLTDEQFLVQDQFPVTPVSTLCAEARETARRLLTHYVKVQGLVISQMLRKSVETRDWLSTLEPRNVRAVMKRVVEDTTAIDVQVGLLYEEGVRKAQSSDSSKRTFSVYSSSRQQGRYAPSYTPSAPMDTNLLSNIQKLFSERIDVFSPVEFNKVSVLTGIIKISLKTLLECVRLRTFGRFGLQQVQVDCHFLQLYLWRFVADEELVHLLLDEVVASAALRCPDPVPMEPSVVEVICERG
inactive: [1] -0.047 | [2] 0.026 | [3] 0.047 | [4] -0.048 | [5] -0.044

UXT isoform 2 (UniProt Q9UBK9)
inactive: [1] 0.046 | [2] 0.063 | [3] 0.065 | [4] -0.005 | [5] -0.077

USP7 (UniProt Q93009)
inactive: [1] -0.165 | [2] 0.026 | [3] 0.09 | [4] -0.01 | [5] -0.062
